From PubChem BioAssay AID794 (The Scripps Research Institute Molecular Screening Center, 2007) come the findings set out here.

The list shows a part of the results. Values without a mark were called inactive. Activity calls are given as the source filed them. Cut-off read from the data, not from the text of the source: active = inhibition above about 19%; inactive = the rest.

Chain of Focal adhesion kinase 1 (Homo sapiens) (Q05397 whole entry, looked up): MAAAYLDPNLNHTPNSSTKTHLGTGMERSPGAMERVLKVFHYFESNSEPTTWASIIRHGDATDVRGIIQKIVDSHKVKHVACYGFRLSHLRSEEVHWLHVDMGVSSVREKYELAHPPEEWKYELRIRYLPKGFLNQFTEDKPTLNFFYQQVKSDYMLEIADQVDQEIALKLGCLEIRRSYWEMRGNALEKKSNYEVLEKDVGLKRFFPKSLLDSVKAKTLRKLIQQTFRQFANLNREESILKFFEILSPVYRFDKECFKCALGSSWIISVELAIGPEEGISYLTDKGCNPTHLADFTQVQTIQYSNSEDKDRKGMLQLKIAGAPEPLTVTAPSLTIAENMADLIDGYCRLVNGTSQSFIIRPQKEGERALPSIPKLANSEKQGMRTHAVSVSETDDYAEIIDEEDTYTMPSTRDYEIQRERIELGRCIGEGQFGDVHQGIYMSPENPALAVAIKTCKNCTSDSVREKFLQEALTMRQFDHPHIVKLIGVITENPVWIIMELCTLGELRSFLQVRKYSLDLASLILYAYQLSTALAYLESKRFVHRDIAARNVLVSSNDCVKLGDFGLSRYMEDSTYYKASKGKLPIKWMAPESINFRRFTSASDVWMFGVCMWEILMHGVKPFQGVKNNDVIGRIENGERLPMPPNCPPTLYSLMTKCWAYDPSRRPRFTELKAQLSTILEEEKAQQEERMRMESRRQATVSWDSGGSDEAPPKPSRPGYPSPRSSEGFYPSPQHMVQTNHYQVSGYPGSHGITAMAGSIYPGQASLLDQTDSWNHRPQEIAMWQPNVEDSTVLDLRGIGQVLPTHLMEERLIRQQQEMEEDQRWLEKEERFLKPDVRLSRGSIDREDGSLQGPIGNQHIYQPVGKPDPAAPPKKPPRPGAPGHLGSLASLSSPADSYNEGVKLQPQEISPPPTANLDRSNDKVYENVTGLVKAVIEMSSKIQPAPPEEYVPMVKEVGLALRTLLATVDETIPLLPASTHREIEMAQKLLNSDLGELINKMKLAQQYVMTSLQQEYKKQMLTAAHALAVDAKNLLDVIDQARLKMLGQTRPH

This assay concerns the target Focal adhesion kinase 1 (Homo sapiens) (UniProt Q05397). Briefly: FAK kinase inhibitors, retest, confirmation, biochemical (AID 794). The following applies: FAK kinase biochemical inhibition assay; at 7 µM; active compounds read high.
For `O=[N+]([O-])c1ccc(Oc2ccc(F)cc2Br)c2ccncc12`, the inhibition was 6.15%.
The same measure for `Cc1cc2cc3c(N)[nH]nc3nc2cc1C`: 20.5% (active); for `COC(=O)c1c(NC(=O)CSc2nncs2)sc2c1CCCCC2`: 10.8%; for `Cn1c(CCN2CCCCCC2)nc2cc(NC(=O)Nc3ccccc3)ccc21`: 7.82%.
The same measure for `CC(=NCc1ccco1)C1=C(O)c2ccccc2C1=O`: 15.2%; for `O=[N+]([O-])c1ccc(C=Nc2ccc(Cl)cc2Cl)s1`: 2.19%; for `CCc1ccccc1NC(=O)CSc1nnc([C@@H](NC(=O)OC(C)(C)C)C(C)CC)o1` (stereo not given in full): -1.72%.
The result for `COc1cc(N=Cc2c(O)[nH]c3ccccc23)cc(OC)c1OC` reads 56.3% (active).
In the case of `CCCOc1ccc(NC(=O)C2CCCNC2=O)cc1` (stereo not given), the inhibition is -2.48%.
The same measure for `Cn1cccc1C(=O)Nc1nccs1`: 7.79%.
`Fc1ccc(-c2ccc(-c3nn4c(-c5ccco5)nnc4s3)o2)cc1`: the inhibition was 5.37%.
The same measure for `Oc1ccccc1/C=N/n1c(-c2cccs2)n[nH]c1=S`: 8.74%.
The same measure for `Cc1cccn2c(=O)c3cc(C(=O)N4COCC4(C)C)n(C)c3nc12`: 6.3%; for `CCc1ccc2nc3sc(C(=O)Nc4nnc(CC)s4)c(N)c3cc2c1`: 16.1%; for `CCN(CC)S(=O)(=O)c1ccc2c3c(cccc13)C(=O)S2`: 14.7%.
The result for `Cc1ccc(-c2nn(C(C)(C)C)c3ncnc(N)c23)cc1` reads 15.6%; that for `Nc1c(-c2ccc(F)cc2)cnc2ncnn12`, -3.73%.
Turning to `COc1ccc(NC(=O)ON=C2c3ccccc3-c3ccccc32)cc1`, the inhibition was 6.77%.
Regarding `Cc1cc(NC(=O)c2cnn3cccnc23)n(-c2ccccc2)n1`, the inhibition was 13.6%.
The same measure for `CCN(CC)S(=O)(=O)c1cc([N+](=O)[O-])ccc1NNC(=O)Nc1ccccc1`: 19.2% (active).
The result for `COCCn1c(C)cc(C(=O)CSc2ncnc3sc4c(c23)CCC4)c1C` reads 4.05%; that for `O=C(Nc1ccc(-n2ccnc2P(=O)(O)c2ccccc2)cc1)c1ccccc1Br`, 16.2%; that for `Cc1ccc(-n2nc3ccc(NC(=O)/C=C/c4ccco4)cc3n2)cc1C`, 5.82%.
The result for `CC(=O)c1ccc(Cc2ncc(C(F)(F)F)cc2Cl)s1` reads -0.34%.
`Clc1ccccc1CSc1nnc(-c2ccco2)c(-c2ccco2)n1`: the inhibition is 8.81%.

Broadly, the inhibition is the drop in the measured response relative to a control, in per cent.
